PubChem BioAssay AID630 (Emory University Molecular Libraries Screening Center, 2007)
The campaign covered roughly 88,000 compounds. About 260 (0.3%) were called active. The sample holds actives, similar compounds and a random draw of the others, so the mix is not that of the screen. Unmarked numbers belong to inactive results.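 How the source made its calls: active means compounds that reduce the energy-transfer binding signal between the protein and its labelled peptide by more than half; inactive means the rest.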

What follows are compounds tested against Mothers against decapentaplegic homolog 3 (Homo sapiens) (UniProt P84022) (assay: blockers of Smad3 binding to FoxH1 – biochemical, TR-FRET, primary screen (AID 630;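 further: 0% = Smad3 plus labelled peptide maximal FRET and 100% = peptide-only background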)). Settings: TR-FRET Smad3/Dy647-FoxH1 peptide binding, europium anti-His; at 25 µM; active compounds read high.
Sequence of Mothers against decapentaplegic homolog 3 (Homo sapiens) (P84022 whole entry, looked up): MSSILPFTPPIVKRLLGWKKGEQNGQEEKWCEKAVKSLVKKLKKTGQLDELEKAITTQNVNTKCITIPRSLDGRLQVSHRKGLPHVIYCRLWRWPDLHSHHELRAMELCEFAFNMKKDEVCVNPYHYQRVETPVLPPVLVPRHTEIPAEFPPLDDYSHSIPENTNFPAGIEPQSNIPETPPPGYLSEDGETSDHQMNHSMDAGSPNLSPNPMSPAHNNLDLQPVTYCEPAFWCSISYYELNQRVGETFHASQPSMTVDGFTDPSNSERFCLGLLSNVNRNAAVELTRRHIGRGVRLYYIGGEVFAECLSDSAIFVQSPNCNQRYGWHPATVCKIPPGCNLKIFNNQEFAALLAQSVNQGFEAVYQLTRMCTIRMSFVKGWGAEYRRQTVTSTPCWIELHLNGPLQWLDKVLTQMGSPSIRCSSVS

In order of rising inhibition:
1. Cc1oc2nc(SCC(=O)Nc3ccc(S(N)(=O)=O)cc3)nc(NC(=O)c3ccccc3)c2c1C  -117%
2. Cc1c(CCO)c(=O)n(-c2ccccc2)n1S(=O)(=O)c1ccc(F)cc1  -23.9%
3. O=C(Cc1ccc(-n2c(=O)c3sccc3n(Cc3ccc(F)cc3)c2=O)cc1)NCc1ccco1  -21.8%
4. Nn1c(Cc2cccc3ccccc23)nnc1SCC(=O)N1CC(=O)Nc2ccccc21  -9.99%
5. Cc1cc(C)cc(N(CC(=O)N2CC=C(c3ccccc3)CC2)S(=O)(=O)c2c(C)noc2C)c1  -9.86%
6. CCN(CC)Cc1cc(C(C)=O)ccc1O  -9.81%
7. O=C(c1ccco1)N1CCN(C(=O)C2CCCN(S(=O)(=O)c3cccc4nsnc34)C2)CC1 (centres undefined)  -9.4%
8. Cc1ccc(C2C(C#N)C(C#N)N3CCCN23)cc1 (centres undefined)  -8.98%
9. CCN1CCN(c2ncnc3c2oc2nc(C)c4c(c23)CC(C)(C)OC4)CC1  -8.93%
10. CCOc1ccc(CN(Cc2ccco2)S(=O)(=O)c2ccc(-n3cnnn3)c(OC)c2)cc1  -8.78%
11. O=C(O)COc1c(Cl)cc(Cl)c2cccnc12  -8.45%
12. CC(C)(C)NC(=O)CN(Cc1cccs1)C(=O)CNS(=O)(=O)c1ccccc1  -8.34%
13. CCn1c(SCC(=O)Nc2ccc(OC)c(OC)c2)nnc1-c1c[nH]c2ccccc12  -6.68%
14. CC(=O)C1=C(C)NC(C)=C(C(C)=O)C1c1cn(-c2ccccc2)nc1-c1cccs1  -6.06%
15. COc1ccc(-c2nn(-c3ccccc3)cc2C(=O)Nc2nccs2)cc1OC  -5%
16. COC(=O)C1=C(C(=O)c2ccc(C)cc2)C(c2ccccc2)n2nnnc2N1 (centres undefined)  -4.2%
17. CCc1cccc(C)c1N(C(=O)Cn1c(CO)nc2ccccc21)C(C)COC (centres undefined)  -3.83%
18. Cc1ccc(-c2noc(CSc3nnc(-c4cccs4)n3C)n2)cc1  -3.4%
19. CCOC(=O)C1=C(C)NC(SC)=NC1c1ccccc1 (centres undefined)  -3.1%
20. CC(C)(C)C(=O)c1cnc(Nc2ccccc2)s1  -2.94%
21. COC(=O)c1cc(NC(=O)CC2C(=O)NCCN2C(=O)c2ccc(F)cc2)cc(C(=O)OC)c1 (centres undefined)  -2.76%
22. Cc1cc(SCC(=O)c2ccccc2)nc(SCC(=O)c2ccccc2)n1  -1.72%
23. Cc1ccc(S(=O)(=O)NCC(C)NS(C)(=O)=O)cc1 (centres undefined)  -1.07%
24. Cn1cc(S(=O)(=O)N2CCN(c3ccc(F)cc3)CC2)c(=O)n(C)c1=O  -0.19%
25. CC1=NN(c2ccccc2)C(=O)[C@H]1N=Nc1ccc(S(N)(=O)=O)cc1  -0.1%
26. COc1cc(N2CCCC2)c(OC)cc1/C=C(/C#N)c1cccc(Br)c1  0.41%
27. N#C/C(=C(\O)CCl)c1nnc2n1CCCCC2  0.54%
28. O=C(Cc1c[nH]c2ccccc12)OCCOC(=O)Cc1c[nH]c2ccccc12  0.81%
29. O=C(O)/C=C/C(=O)Nc1ccc2c(c1)-c1ccccc1C2  0.91%
30. COC(=O)c1ccccc1Sc1c(/C=N/OCc2ccc(Cl)cc2)c(C(F)(F)F)nn1C  1.08%
31. C=CCN(C(=O)Nc1ccc2oc(C)nc2c1)c1ccccc1  1.13%
32. COc1ccc(Nc2cc(=O)oc3ccccc23)cc1  1.47%
33. CCC(CC)C(=O)N1CC(=O)Nc2ccc(Br)cc2C1c1ccccc1 (centres undefined)  1.61%
34. Cc1ccc(C2NC(=S)NC3=C2N2CCC3CC2)cc1 (centres undefined)  2.12%
35. Cc1cc(C)nc(N2CCN(c3ncnc4c3oc3ccccc34)CC2)n1  2.31%
36. CCCCOc1ccc(N(CC(=O)NCC2CCCO2)C(=O)CCC(=O)Nc2cc(C)ccn2)cc1 (centres undefined)  2.38%
37. CC(=NCc1ccco1)c1c(C(F)(F)F)[nH]n(-c2nc3ccccc3s2)c1=O  3.18%
38. Cc1ccc(C)c(N2C(=O)CS/C2=N\NC(=O)c2ccccc2Cl)c1  3.21%
39. CCOC(=O)CN(Cc1ccc(OC)c(OC)c1)S(=O)(=O)c1ccc(OC)cc1  3.33%
40. Cc1cc(C)n(-c2cc(Oc3ccccc3)ncn2)n1  3.36%
41. CC(C)CNC(=S)NNC(=O)c1nn(C)cc1Cl  3.44%
42. OCCNc1nc2ccccc2[nH]1  3.77%
43. O=C(c1cc2sccc2n1Cc1ccc(F)cc1)N1CCc2ccccc21  4.44%
44. CCOc1c(Cl)cc(/C=N/O)cc1OC  5.66%
45. CCOC(=O)C(C)n1cnc2sc(C)c(C)c2c1=O (centres undefined)  5.75%
46. OC(COc1ccc2ccccc2c1)Cn1cncn1 (centres undefined)  6.06%
47. CC1(C)C2CCC13CS(=O)(=O)NC3C2 (centres undefined)  7.24%
48. Cc1ccc(NC(=O)CSCC(=O)N2CCOCC2)cc1  8.2%
49. NC1=NC(=O)C2(COC(c3ccccc3Cl)OC2)S1 (centres undefined)  8.22%
50. O=C(CCN1CCc2ccccc2C(O)(c2ccccc2)C1)c1ccc2c(c1)OCCO2 (centres undefined)  8.66%
51. O=C(Nc1cccc2ccccc12)N1CCN(Cc2ccc3c(c2)OCO3)CC1  8.91%
52. O=C(OCC#CCSc1nnc(-c2ccncc2)o1)c1sc2ccccc2c1Cl  8.98%
53. Cn1c(Cn2nnc3ccccc32)nnc1SCC(=O)c1ccccc1F  16.9%
54. COc1ccc2c(c1)cc1n2CCN=C1NN  17.3%
55. Clc1ccc(C2=CSC3=Nc4cccc5cccc(c45)N23)cc1  19.6%
56. C/C(N[O-])=C(\C)[N+]([O-])=[Co].CC(=N\[O-])/C(C)=N/[O-].[CH2-]CCN1CCOCC1.c1ccncc1  25%

For CC(C)c1nc2oc3c(N4CCN(C)CC4)ncnc3c2c2c1CCC2, the inhibition was 51.1% (active).
Cc1cc2c(cc1C)NC1=C(N2)O[C@H](c2c[nH]c3ccc(COc4ccccc4)cc23)C1=O was tested, and the inhibition was 81.3% (active).
For O=S(=O)(O)c1ccc(O)c2ncccc12.O=S(=O)(O)c1ccc(O)c2ncccc12.[Zn], the inhibition was 63.9% (active).
